# Results from ChEMBL document CHEMBL3988442, “University of Dundee, Small-Polar-MMV Screening Library” (2021).
# System: Trypanosoma cruzi
# Test: Trypanosoma cruzi phosphomannomutase and mannose-1-phosphate guanylyltransferase assay
# Type: functional
# Set-up: scale not given: direction of the effect not stated beside the values
# Conditions: 10 µM
row,Structure (SMILES),Percent Effect [%]
1,CN(C)S(=O)(=O)N1C[C@@H](Oc2ccccn2)[C@H]2OCCC[C@H]21,0.493
2,Cc1ccc(CC(=O)N2Cc3nccn3CC(CN(C)C)C2)cc1 (stereo not drawn),0.198
3,COc1cc(CNCc2ccnc(N3CCOCC3)c2)cc(Cl)c1OC,0.0943
4,CC(C)(C)OC(=O)NC(C)(C)c1noc(CN2CCCCC2)n1,-3.02
5,Cc1cc(CC(=O)NCc2ccnc(OCC(F)(F)F)c2)no1,-6.2
6,Cc1nc(N2CCN(C(=O)C(C)(C)C)CC2)cc(-n2cnc(C)c2C)n1,6.2
7,Cc1ccc(-c2noc(CN3CCOC(Cn4cncn4)C3)n2)cc1 (stereo not drawn),2.14
8,Cc1nc(C)n(CC2CCCN2CC(=O)NCCc2ccccc2)n1 (stereo not drawn),1.37
9,Cn1c(C2CC2)nc2c1CCN(CC(=O)Nc1nncs1)C2,-2.06
10,CCc1csc(C2CCCN(C(=O)C3=NN(CC)C(=O)CC3)C2)n1 (stereo not drawn),6.37
11,Cc1nccc([C@H]2C[C@@H]3CCN(S(=O)(=O)N(C)C)C[C@H]3O2)n1,5.18
12,CO[C@H]1CCN(c2ncccn2)[C@H]1Cc1ccccc1,-3.25
13,CNc1cc(N2CCCC2CNCc2ccc(Cl)o2)ncn1 (stereo not drawn),8.98
14,O=C(O)C(c1ccc2c(c1)OCO2)N1CCC(C(=O)N2CCCC2)CC1 (stereo not drawn),-5.36
15,COc1ccc(CC(=O)N2CCCCC2Cn2cccn2)cc1OC (stereo not drawn),0.682
16,COCC(c1cccc(C(F)(F)F)c1)N(C)C(=O)c1cc(C)no1 (stereo not drawn),0.564
17,CNS(=O)(=O)CCCN1CCCC1c1cc(C)on1 (stereo not drawn),-3.68
18,Cc1cc(C)n(CC2CCCN2CC(=O)NC2CCOCC2)n1 (stereo not drawn),-3.93
19,Cc1cc(C)n(-c2ccc(CNCc3ccc(OC(C)C)cc3)cn2)n1,6.01

# Target: T1, Arginase-2, mitochondrial (Homo sapiens) (UniProt P78540)
# T1 sequence (whole entry): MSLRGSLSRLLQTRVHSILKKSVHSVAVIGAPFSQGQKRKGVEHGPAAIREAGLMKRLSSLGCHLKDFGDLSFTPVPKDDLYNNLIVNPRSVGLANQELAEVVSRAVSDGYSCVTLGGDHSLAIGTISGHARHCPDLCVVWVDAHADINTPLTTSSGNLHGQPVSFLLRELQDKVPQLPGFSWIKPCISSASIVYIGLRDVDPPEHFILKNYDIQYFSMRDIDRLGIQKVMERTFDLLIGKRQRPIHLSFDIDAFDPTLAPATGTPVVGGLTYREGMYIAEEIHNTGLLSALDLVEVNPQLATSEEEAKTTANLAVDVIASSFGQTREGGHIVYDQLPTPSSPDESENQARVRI
# Test: in vitro enzyme assay to detect the production of urea directly proportional to the activity of Arginase II; note: in the data most compounds retested in dose-response had high values
# Type: functional
# Set-up: scale not given: direction of the effect not stated beside the values
# Conditions: 33.3 µM
row,Structure (SMILES),Percent Effect [%]
1,Cc1ncsc1C(=O)N(C)CCc1ccncc1,0
2,O=C(O)c1ccc(F)c(S(=O)(=O)Nc2c(F)cccc2-n2cccn2)c1,3.12
3,Cn1cnc2c1C(COCc1cccnc1)N(Cc1ccccn1)CC2 (stereo not drawn),-51.8
4,Cc1cc(CN2CCCC(C)(CO)C2)ccc1F (stereo not drawn),12.2
5,CCS(=O)(=O)CC(=O)NC(c1ccc(F)cc1)C1CCCC1 (stereo not drawn),-2.37
6,O=C(Nc1cccc(CN2CCOC2=O)c1)N1CCOCC1,3.09
7,CC(C)c1cc(NC(=O)c2ccc(C(=O)NC(C)(C)C)cc2)[nH]n1,0.712
8,CN(C)C(=O)CN1CCCCC1c1nc(N)ncc1-c1cccc(F)c1 (stereo not drawn),-4.43
9,CCN1CC(C(=O)NC(C)(C)CC(C)(C)C)CC1=O (stereo not drawn),21.1
10,CC(C)CS(=O)(=O)CC(=O)N(C)Cc1ccc(OC(F)F)cc1,0.476
11,Cc1ccc(C(=O)Nc2cn[nH]c2)cn1,-3.45
12,CSc1nccn1-c1cccc(C(=O)NCc2nnc(C)n2C)c1,1.08
13,CN(Cc1cnn(C)c1)C(=O)Cn1c(CS(C)(=O)=O)nc2ccccc21,-8.28
14,CC1CN(Cc2nccn2C)CCN1c1ccc2nncn2n1 (stereo not drawn),2.85
15,O=C(CCn1cccn1)N1CCN(CC(F)F)CC1,0.554
16,Cc1noc(C(C)C)c1C(=O)N1CCCN(Cc2cscn2)CC1,-0.632
17,CS(=O)(=O)CCNC(=O)C1(c2cccc(Cl)c2)CCCCC1,-2.65
18,CCc1n[nH]c(C2CN(C(=O)c3ccsc3)CCO2)n1 (stereo not drawn),4.84
19,CN(C)C(=O)N1C[C@@H]2CC[C@H](C1)N(C(=O)CCCn1cncn1)C2,1.43
20,CN1CCN(C2CCN(CC(=O)NCC(F)(F)F)CC2)C1=O,-3.8

row,Structure (SMILES),Percent Effect [%]
1,CN(C)S(=O)(=O)N1C[C@@H](Oc2ccccn2)[C@H]2OCCC[C@H]21,-3.23
2,Cc1ccc(CC(=O)N2Cc3nccn3CC(CN(C)C)C2)cc1 (stereo not drawn),5.59
3,COc1cc(CNCc2ccnc(N3CCOCC3)c2)cc(Cl)c1OC,-5.21
4,CC(C)(C)OC(=O)NC(C)(C)c1noc(CN2CCCCC2)n1,1.04
5,Cc1cc(CC(=O)NCc2ccnc(OCC(F)(F)F)c2)no1,-0.766
6,Cc1nc(N2CCN(C(=O)C(C)(C)C)CC2)cc(-n2cnc(C)c2C)n1,-44.1
7,Cc1ccc(-c2noc(CN3CCOC(Cn4cncn4)C3)n2)cc1 (stereo not drawn),-2.03
8,Cc1nc(C)n(CC2CCCN2CC(=O)NCCc2ccccc2)n1 (stereo not drawn),1.36
9,Cn1c(C2CC2)nc2c1CCN(CC(=O)Nc1nncs1)C2,-11.4
10,CCc1csc(C2CCCN(C(=O)C3=NN(CC)C(=O)CC3)C2)n1 (stereo not drawn),2.13
11,Cc1nccc([C@H]2C[C@@H]3CCN(S(=O)(=O)N(C)C)C[C@H]3O2)n1,17.6
12,CO[C@H]1CCN(c2ncccn2)[C@H]1Cc1ccccc1,-13.8
13,CNc1cc(N2CCCC2CNCc2ccc(Cl)o2)ncn1 (stereo not drawn),16.2
14,O=C(O)C(c1ccc2c(c1)OCO2)N1CCC(C(=O)N2CCCC2)CC1 (stereo not drawn),-1.56
15,COc1ccc(CC(=O)N2CCCCC2Cn2cccn2)cc1OC (stereo not drawn),-11.8
16,COCC(c1cccc(C(F)(F)F)c1)N(C)C(=O)c1cc(C)no1 (stereo not drawn),4.98
17,CNS(=O)(=O)CCCN1CCCC1c1cc(C)on1 (stereo not drawn),-1.52
18,Cc1cc(C)n(CC2CCCN2CC(=O)NC2CCOCC2)n1 (stereo not drawn),2.13
19,Cc1cc(C)n(-c2ccc(CNCc3ccc(OC(C)C)cc3)cn2)n1,-3.06
